JMJD2A Tudor inh: JMJD2A Tudor domain (human) inhibition | AID 504339 | 390,000 compounds, 4.4% hits | AlphaScreen JMJD2A-Tudor / H3K4me3 peptide binding | Potency, µM (titrated, usually from 114 µM), for the others: top-dose activity change, negative = inhibition, most hits filed as inhibitors | O75164; note: potency is the fitted concentration of half-maximal effect; % is set by controls: 0 for no effect and ±100 for the full control effect; nearly all actives have a fitted effect of over 50% in size
HP1b chromo inh: inhibitors of HP1-beta chromodomain binding to methylated histone tails | 390,000 compounds, 0.56% hits | AlphaScreen HP1-beta / biotin-H3K9me3 peptide binding | AID 540317 | Potency, µM (series often up to 114 µM), inactives show at the highest dose activity change, negative = inhibition, most hits filed as inhibitors; note: potency is the fitted concentration of half-maximal effect; nearly all actives have a fitted effect of over 70% in size
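Compound inhibition of the preformed complex between 50 nM HP1-beta and 50 nM biotinylated H3K9me3 peptide was read by AlphaScreen. Buffer was PBS pH 7.4 with 0.01% Tween-20. Incubations ran 30 min at room temperature, with 10 ug/mL donor/acceptor beads.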
CtBP-E1A blk: CtBP/E1A binding inhibition | AID 651724 | activity change, % (test concentration not listed) | AlphaScreen GST-E1A/His-CtBP binding, 1536-well; active compounds read low | 340,000 compounds, 0.49% hits; in the data active = activity change below about -65%; inconclusive = mostly about -30% to -63%; note: % is set by controls: 0 for no effect and ±100 for the full control effect
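GST-E1A and His-tagged CtBP (125 nM each as 5X stock) were preincubated with pin-transferred compound for 2 h at 37 °C in the dark, then glutathione donor and nickel acceptor beads were added for 1 h before AlphaScreen reading.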
BAZ2B inh: BAZ2B (human) inhibition | Q9UIF8 | AlphaScreen BAZ2B-H3K14Ac peptide displacement | Potency, µM (series often up to 114 µM), without a hit: at the top dose activity change, negative = inhibition, actives largely listed as inhibitors | 360,000 compounds, 4.4% hits | AID 504333; note: potency is the fitted concentration of half-maximal effect; % is set by controls: 0 for no effect and ±100 for the full control effect; nearly all actives have a fitted effect of over 60% in size
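AlphaScreen displacement: compounds (up to 110uM) incubated 30 min at room temperature with a preformed 50 nM BAZ2B/50 nM biotinylated H3K14Ac peptide complex in PBS pH 7.4 with Tween-20. Donor and acceptor beads at 10 ug/mL final added, 20 min light-protected before reading.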
G9a block: blocks human histone lysine methyltransferase G9a; Q96KQ7; G9a H3K9 monomethylation, AlphaScreen, 2 h; Potency, µM (highest dose often 102 µM), for the others: top-dose activity, negative = inhibition, hits mostly inhibitors; 350,000 compounds, 8.8% hits; AID 504332; note: potency is the fitted concentration of half-maximal effect; % is set by controls: 0 for no effect and ±100 for the full control effect; nearly all actives have a fitted effect of over 75% in size
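G9a (20 nM) was preincubated 15 min with compound, then reacted 2 h at room temperature with 500 nM biotin-H3K9 peptide and 20 µM SAM. Monomethyl-H3K9 detected by AlphaScreen using anti-H3K9me1 antibody.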
Six1-Eya2 blk: blocks human Six1 binding to Eya2; AlphaScreen GST-Six1/His-Eya2 binding, biochemical; active compounds read low; 360,000 compounds, 0.56% hits; Q15475+O00167; activity change, % (no concentration beside the values); AID 651725; in the data active = activity change below about -65%; inconclusive = mostly about -30% to -63%; note: % is set by controls: 0 for no effect and ±100 for the full control effect
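Homogeneous AlphaScreen proximity assay pairing GST-Six1 with His-tagged Eya2 (added as 5X mix: 250 nM and 500 nM) in 50 mM Tris pH 8.0, 300 mM NaCl, 1 mM TCEP. Glutathione donor and nickel acceptor beads; 1 h, 37 °C, dark.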
Starred values were filed as active, the others as inactive; [ ] = remark or other dose. Only some compounds are listed: those with a hit (about 10% of all), similar ones and a draw of the others. Unless noted, calls come from the whole dose curve; as a rule, active = well fitted inhibition curve with a large enough effect; inconclusive = small, poorly fitted or top-dose-only effect; inactive = no such curve, though single readings can be large or run the other way.

How did Cc1cc(N2CCC(C(=O)Nc3ccc(F)cc3C)CC2)n2nc(C)c(-c3ccc(Cl)cc3)c2n1 do in these assays?
JMJD2A Tudor inh: 0%; HP1b chromo inh: 30%; BAZ2B inh: -5%; G9a block: 1%[59 µM]

What do the screens show for `COc1cc(-c2nc3cccc(C)n3c2Nc2ccc3c(c2)OCCO3)ccc1O`?
JMJD2A Tudor inh: -34%; HP1b chromo inh: -6%; G9a block: inconclusive

How did CCOC(=O)[C@]12CCCC=C1N(Cc1ccccc1)C(=O)[C@H](CC(=O)NCc1ccc(C)o1)C2 do in these assays?
CtBP-E1A blk: -27; Six1-Eya2 blk: -6

How did COC(=O)c1sc(N2C(=O)c3oc4ccccc4c(=O)c3C2c2cccc(O)c2)nc1C (stereo not drawn) do in these assays?
JMJD2A Tudor inh: -14%; HP1b chromo inh: 0%; CtBP-E1A blk: -4; BAZ2B inh: -4%; G9a block: -12%; Six1-Eya2 blk: -5

How did Cc1ccc(S(=O)(=O)N2CCOCC2)cc1NC(=O)COC(=O)CSc1ccc(Br)cc1C do in these assays?
JMJD2A Tudor inh: -29%; HP1b chromo inh: 15%; CtBP-E1A blk: -1; BAZ2B inh: -2%; G9a block: 18µM*; Six1-Eya2 blk: -1

Results for COc1cccc(-c2nc(S(=O)(=O)c3ccc(C)cc3)c(N3CCCCC3)o2)c1 ?
JMJD2A Tudor inh: -21%; HP1b chromo inh: -17%; BAZ2B inh: -35%; G9a block: inconclusive

How did O=S(=O)(c1ccc(Cl)cc1)c1nc(-c2ccco2)oc1SCc1ccc(F)cc1 do in these assays?
JMJD2A Tudor inh: -10%; HP1b chromo inh: 25%; BAZ2B inh: -18%; G9a block: inconclusive

How did Cc1cc(Nc2cccc(Cl)c2C)n2ncnc2n1 do in these assays?
JMJD2A Tudor inh: -9%; HP1b chromo inh: 34%; CtBP-E1A blk: 0; BAZ2B inh: -3%; G9a block: 8%; Six1-Eya2 blk: 0

How did Cc1ccc2cc(C)c3nnc(SCC(=O)N4CCN(C(=O)c5ccco5)CC4)n3c2c1 do in these assays?
JMJD2A Tudor inh: -21%; HP1b chromo inh: 5%; CtBP-E1A blk: 11; BAZ2B inh: -2%; G9a block: 50µM*; Six1-Eya2 blk: -21

How did COc1ccccc1CCNC(=O)c1nccnc1C(=O)O do in these assays?
JMJD2A Tudor inh: -3%; HP1b chromo inh: 14%; CtBP-E1A blk: 4; BAZ2B inh: -25%; G9a block: 35µM*; Six1-Eya2 blk: 5

What do the screens show for `Cc1oc2c(c1C(=O)NCc1ccccc1F)C1=NCCN1C=N2`?
JMJD2A Tudor inh: -16%; HP1b chromo inh: -4%; BAZ2B inh: -3%; G9a block: 7%[59 µM]

What do the screens show for `CC1(C)NC(=O)N(CC(=O)N2CCN(S(=O)(=O)c3ccccc3C(F)(F)F)CC2)C1=O`?
JMJD2A Tudor inh: -7%; HP1b chromo inh: 16%; CtBP-E1A blk: -18; BAZ2B inh: 2%; G9a block: -6%[12.7 µM]; Six1-Eya2 blk: 5

What do the screens show for `O=C(NCc1ccccc1)NC(=O)c1ccccc1F`?
JMJD2A Tudor inh: -6%; HP1b chromo inh: 27%; CtBP-E1A blk: 10; BAZ2B inh: -3%; G9a block: 34%; Six1-Eya2 blk: 11

What do the screens show for `COc1ccc(-c2csc(NC(=O)C3CCCO3)n2)cc1` (stereo not drawn)?
JMJD2A Tudor inh: inconclusive; HP1b chromo inh: 13%; CtBP-E1A blk: 2; BAZ2B inh: inconclusive; G9a block: 13µM*; Six1-Eya2 blk: -1

Results for COc1ccc(N2CCN(CC(O)COc3ccc4c(c3)CCC4)CC2)cc1 (stereo not drawn) ?
JMJD2A Tudor inh: 56µM*; HP1b chromo inh: inconclusive; CtBP-E1A blk: inconclusive; BAZ2B inh: 35µM*; G9a block: inconclusive; Six1-Eya2 blk: inconclusive

Results for CC(Nc1ccc2c(c1)OCCO2)C(=O)N1c2ccccc2CC1C (stereo not drawn) ?
JMJD2A Tudor inh: inconclusive; HP1b chromo inh: -13%; CtBP-E1A blk: -23; BAZ2B inh: 40µM*; G9a block: inconclusive; Six1-Eya2 blk: -15

Results for COC(=O)CSc1nnc(NC(=O)c2ccc3c(c2)OCO3)s1 ?
JMJD2A Tudor inh: -6%; HP1b chromo inh: 52%; CtBP-E1A blk: 6; BAZ2B inh: -6%; G9a block: 32µM*; Six1-Eya2 blk: 1

Source: PubChem BioAssay
